High-throughput results: PubChem, Broad Institute
Shh pathway inh: blocks Sonic Hedgehog signaling; Shh-LIGHT2 Gli-luciferase reporter, 30 h; inhibition, % (test concentration not listed); 2.1% of 22,000 active;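 active means mean inhibition across valid replicates above about 65%, limit read from the data; inconclusive means mean under the limit, yet half or more replicates past it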;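 further: pathway switched on by Shh-conditioned medium diluted 1 in 25 in low serum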
MITF inh: inhibitors of MITF | TRPM1 promoter luciferase, luminescence, 24 h | inhibition, % (test concentration not listed) | 0.28% of 37,000 active | AID 2240; in the data active means inhibition above about 85%; inconclusive means no clear call, values can overlap the other calls; inactive means below about 68%;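 further: human melanocyte line stably carrying TRPM1 promoter luciferase reporter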
PD-1 reverse act: activators reversing PD-1 mediated T-cell inhibition | primary human CD4 T cells, PD-L1 beads, CellTiter-Glo 96 h | activation, % (no concentration beside the values) | AID 2316 | 29,000 tested, under 10 active; call rule not given here;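 further: 0% = median vehicle wells and 100% = positive control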
NOMO-1 viab: STK33 inhibitor candidate reducing NOMO-1 cell viability. inhibition, % (no concentration beside the values). 7.5% of 37,000 active. AID 2330. NOMO-1 AML viability, CellTiter-Glo luminescence, 72 h; in the data active means inhibition above about 80%; inconclusive means no clear call, values can overlap the other calls
The depositor's hits bear a star; u = inconclusive; x = no result shown; ! = not confirmed by another sample. An excerpt weighted towards active compounds, which were near 8.1% of everything screened.

SMILES	Shh pathway inh	MITF inh	PD-1 reverse act	NOMO-1 viab
C[C@@H]1CN([C@@H](C)CO)C(=O)c2cccc(NC(=O)C3CC3)c2O[C@H]1CN(C)Cc1ccc(Oc2ccccc2)cc1	2	27	-4	100*
CC1=Nc2ccc(Br)cc2C(c2ccccc2)N1CC(=O)NN (centres undefined)	-15	-3	-1	19
Oc1c(C(Nc2ccccn2)c2cccc(F)c2)cc(Cl)c2cccnc12 (centres undefined)	x	57	x	113*
O=C(O)CCNc1ncnc2c1oc1ccccc12	x	32	-2	-10
Cc1cccc(NC(c2ccccc2[N+](=O)[O-])c2ccc3ccc(C)nc3c2O)n1 (centres undefined)	x	53	-13	121*
C=C1C(=O)O[C@@H]2C3C(=C(C)[C@@H](O)[C@@H](OC(=O)/C(=C/C)COC(C)=O)[C@@H]12)C(=O)[C@H]1O[C@@]31C (some centres undefined)	72*	58	-9	119*
CCOC(=O)c1cnc2c(OC)cccc2c1N1CCC2(CC1)OCCO2	-16	7	1	39
C[C@@H]1CN([C@@H](C)CO)C(=O)c2cccc(NC(=O)c3nc4ccccc4s3)c2O[C@@H]1CN(C)Cc1ccc(C(=O)Nc2ccccc2N)cc1	x	18	-6	127*
COc1ccc(S(=O)(=O)Nc2ccc3c(c2)C(=O)N([C@H](C)CO)C[C@@H](C)[C@@H](CN(C)Cc2ccc(Cl)c(Cl)c2)O3)cc1	78*	27	-2	116*
C[C@H](CO)N1C[C@H](C)[C@@H](CN(C)Cc2ccccc2)Oc2c(NC(=O)Nc3ccccc3)cccc2C1=O	-42	-1	-2	103*
CCC(Sc1nnc(-c2ccc(NC(C)=O)cc2)n1C)C(=O)Nc1ccc(Cl)cc1 (centres undefined)	x	12	-2	16
Cc1ccccc1C(=O)N1N=C(c2ccc(Br)cc2)CC1c1nc2ccccc2[nH]1 (centres undefined)	x	11	-1	56
O=C1Cc2c([nH]c3ccc(Br)cc23)-c2ccccc2N1	-1	-34	5	89*
C[C@H]1CN([C@@H](C)CO)C(=O)c2cccc(NC(=O)C3CC3)c2O[C@H]1CN(C)S(=O)(=O)c1ccc(Cl)cc1	90*	4	0	-8
CCn1c(SCC(=O)Nc2ccccc2F)nnc1-c1ccc(Br)cc1	x	-2	x	2
COc1cc(-c2cc(=O)c3c(O)c(OC)c(OC)c(O)c3o2)ccc1O	34	x	x	x
Cc1nc(SCC(=O)c2cc3ccccc3oc2=O)c(C#N)c(C)c1C	x	-42	x	110*
CS/C(=N\S(=O)(=O)c1cc(C(F)(F)F)cc(C(F)(F)F)c1)N1CCOCC1	0	16	1	3
CCc1ccc(C2C(C#N)=C(C)NC3=C2C(=O)CC(C)(C)C3)cc1 (centres undefined)	x	33	-1	86*
C[C@@H]1CN([C@H](C)CO)C(=O)c2cc(NC(=O)Cc3ccccc3)ccc2O[C@H]1CN(C)Cc1ccc(-c2ccccc2)cc1	-12	29	-10	117*
C[C@H](CO)N1C[C@H](C)[C@H](CN(C)Cc2ccncc2)Oc2ccc(NC(=O)Nc3cccc4ccccc34)cc2C1=O	x	7	4	98*
NC(N)=NN=Cc1c(Cl)cccc1Cl	65*	0	x	61
CC(=O)O[C@H]1C(=O)[C@@]2(C)[C@H]([C@H](OC(=O)c3ccccc3)[C@]3(O)C[C@H](OC(=O)[C@H](O)[C@@H](NC(=O)c4ccccc4)c4ccccc4)C(C)=C1C3(C)C)[C@]1(OC(C)=O)CO[C@@H]1C[C@@H]2O	-29	26	-3	141*
COc1cc(CO)ccc1OCc1cccc(C(=O)O)c1	x	93*	2	19
C[C@H]1CN([C@@H](C)CO)C(=O)Cc2cc(N(C)C)ccc2O[C@@H]1CN(C)S(=O)(=O)c1ccc(Cl)cc1	x	3	x	9
SMILES	Shh pathway inh	MITF inh	PD-1 reverse act	NOMO-1 viab
C[C@H]1CN([C@@H](C)CO)C(=O)Cc2cc(NC(=O)C3CC3)ccc2O[C@@H]1CN(C)Cc1ccc(C(=O)Nc2ccccc2N)cc1	x	-2	0	55
COC(=O)C(Cc1c[nH]c2ccccc12)NS(=O)(=O)c1ccc(CNC(=O)c2ccccc2)s1 (centres undefined)	1	11	0	115*
Cc1ccc(OCC(=O)Nc2cccc(C(=O)O)c2)c(Br)c1	x	87*	x	19
CC[n+]1c(C)csc1Nc1ccc(N2CC(C)OC(C)C2)cc1 (centres undefined)	x	8	2	47
Cc1cc(C)nc(N(C#N)C(C(=O)c2ccccc2)c2ccccc2)n1 (centres undefined)	x	2	x	110*
N#C/C(=C\c1ccc(O)c(O)c1)C(=O)c1ccc(O)c(O)c1	40	-3	1	46
CC1(C)CC(=O)C2=C(C1)NC(SCC(=O)Nc1ccccc1)=C(C#N)C2c1ccco1 (centres undefined)	x	-22	-3	44
CCC(=O)NC(c1ccco1)c1cc(Cl)c2cccnc2c1O (centres undefined)	104*	46	0	126*
C[C@H]1CN([C@@H](C)CO)C(=O)c2cccc(NC(=O)C3CCCCC3)c2O[C@H]1CN(C)S(=O)(=O)c1ccc(Cl)cc1	98*	8	0	9
Cc1cc(-c2ccccc2)nc2c1/C(=N\O)CC(C)(C)C2	-8	-23	-3	101*
C[C@H]1CN([C@@H](C)CO)C(=O)c2cc(NS(=O)(=O)c3ccc(F)cc3)ccc2O[C@@H]1CN(C)Cc1ccc(C(F)(F)F)cc1	-4	-5	-1	-15
O=C(CSc1nnc(-c2ccncc2)n1-c1cccc(C(F)(F)F)c1)c1ccc(F)cc1	x	-20	-2	2
CCC(=O)Nc1ccc(OCc2nc3ccccc3s2)cc1	x	38	x	-7
C[C@@H]1CN([C@H](C)CO)C(=O)Cc2cc(NC(=O)Nc3cccc4ccccc34)ccc2O[C@H]1CN(C)Cc1ccc(C(F)(F)F)cc1	-24	22	x	105*
CCC(=O)OC1(C(=O)CCl)[C@@H](C)C[C@H]2[C@@H]3CCC4=CC(=O)C=C[C@]4(C)[C@@]3(F)[C@@H](O)C[C@@]21C (some centres undefined)	50	-31	x	23
COc1cccc(-c2nn(-c3ccccc3)cc2C(=O)n2nnc3ccccc32)c1	x	48	-10	128*
